In PMC8384837, “Expanding the binding specificity for RNA recognition by a PUF domain”:

Each sequence was assayed against PUM1 PUF domain R4-CNG (Homo sapiens, UniProt Q14671 828-1176, N971C;H972N;Q975G) (assay: yeast three-hybrid, YBZ-1, SC-Leu-His + 0.5 mM 3-AT, 4 days). Conditions: tags: N-Gal4 AD-HA kept; label: inside an RPR1-promoter hybrid RNA with tandem MS2 sites; ssRNA.
Method in brief: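 The interaction score is the log change in variant frequency from input to selection. Scores were computed in log2 with a pseudocount of 1 for absent variants, using Illumina sequencing of PCR-amplified repeat regions. The input came from four days on SC-Leu and the selection from four days on SC-Leu-His + 0.5 mM 3-AT. The cells were strain YBZ-1 (LexA–MS2 coat fusion, HIS3 reporter) co-expressing Pumilio-1 PUF domain libraries and matching RNA elements from a centromeric plasmid.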

Sequence | binding signal
GGCUAGAACUAGUGGAUCCCCCGGCGCCCGGCGGCUCGAGCCCGGGUAAGUGUAAAUAGUCUGCAUGCCGCCGGGCGCCAUGCCUGCAGGUCGACUCUAGAAAACAUG | 2.92 log2 enrichment (interaction score)
GGCUAGAACUAGUGGAUCCCCCGGCGCCCGGCGGCUCGAGCCCGGGUAAGUGUAUAUAGUCUGCAUGCCGCCGGGCGCCAUGCCUGCAGGUCGACUCUAGAAAACAUG | 4.94 log2 enrichment (interaction score)
GGCUAGAACUAGUGGAUCCCCCGGCGCCCGGCGGCUCGAGCCCGGGUAAGUGUACAUAGUCUGCAUGCCGCCGGGCGCCAUGCCUGCAGGUCGACUCUAGAAAACAUG | 2.39 log2 enrichment (interaction score)
